From PubChem BioAssay come the findings set out here.

For test [1], the target named is Albumin (Bos taurus) (UniProt P02769). Briefly: compounds binding labelled BSA control protein – biochemical, small-molecule microarray, Alexa647 label, 635/667 nm fluorescence, artefact control for SMM control protein annotation, profiling panel (AID 1118).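 Note: score merges 667 nm emission intensity and signal-to-noise per printed compound spot.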 The following applies: BSA-A647 binding, fluorescence 635 nm, higher = more signal.
Chain of Albumin (Bos taurus) (P02769 whole entry, looked up): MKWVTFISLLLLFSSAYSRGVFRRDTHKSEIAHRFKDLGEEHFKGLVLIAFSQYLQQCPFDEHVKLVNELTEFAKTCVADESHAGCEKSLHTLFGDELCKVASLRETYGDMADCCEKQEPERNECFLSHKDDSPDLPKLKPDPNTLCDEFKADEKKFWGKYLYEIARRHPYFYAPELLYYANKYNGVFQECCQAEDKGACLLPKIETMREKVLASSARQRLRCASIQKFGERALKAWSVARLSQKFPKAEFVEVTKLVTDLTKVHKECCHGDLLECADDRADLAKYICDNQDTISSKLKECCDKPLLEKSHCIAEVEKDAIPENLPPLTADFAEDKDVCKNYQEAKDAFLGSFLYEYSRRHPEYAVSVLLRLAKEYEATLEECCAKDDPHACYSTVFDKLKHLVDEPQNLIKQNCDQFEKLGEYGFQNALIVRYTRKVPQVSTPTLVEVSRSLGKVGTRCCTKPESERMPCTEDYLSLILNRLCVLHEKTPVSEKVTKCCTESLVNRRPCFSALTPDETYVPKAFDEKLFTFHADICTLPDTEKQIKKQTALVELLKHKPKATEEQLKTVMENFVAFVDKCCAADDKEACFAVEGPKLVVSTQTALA
Test [2] in a line: probe aXIP binding to arrayed compounds – biochemical, NeuroSMM set, 635/667 nm fluorescence, primary screen (AID 1119).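 Note: probe is the protein aXip251-270 applied at 1 µg/mL to compound-printed slides; binding of probe to printed compounds measured as 667 nm fluorescence plus signal to noise.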 The following applies: small-molecule microarray, higher = more signal, called active from +8 up or from −8 down.
Test [3] is described as follows: probe aNOTCH3 binding on compound microarray – biochemical, small-molecule microarray, 635/667 nm fluorescence, primary screen (AID 1120).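 Note: probe is a biotin-tagged antibody raised against NOTCH3 rather than NOTCH3 protein; score merges spot fluorescence near 667 nm with spot signal to noise.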 Particulars: higher = more signal.
The nature of test [4]: probe aNOTCH2 binding on compound microarray – biochemical, small-molecule microarray, 635/667 nm fluorescence, primary screen (AID 1121).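 Note: score merges feature fluorescence read at 667 nm with its signal to noise.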 The following applies: higher = more signal.
The target in test [5] is Carbonic anhydrase 2 (Homo sapiens) (UniProt P00918). Briefly: compounds binding carbonic anhydrase 2 – biochemical, small-molecule microarray, Alexa647-labelled CAII, profiling panel (AID 1122). The following applies: CAII-A647 binding fluorescence, higher = more signal.
Test [6] is described as follows: COS7 lysate on small-molecule microarray, probe aHis, 635 nm (AID 1123).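 Note: z-score combines 667nm fluorescence intensity with signal-to-noise per printed compound spot.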 Particulars: COS7 cell lysate, fluorescence, higher = more signal.
A short description of test [7]: probe aLAP1 signal on lysate-treated microarray – cell lysate, small-molecule microarray, COS7 lysate, primary screen (AID 1124).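 Note: lysate comes from COS7 cells expressing LAP1 and is applied at 0.3 µg/mL; score merges spot fluorescence near 667 nm with signal-to-noise over triplicate slides.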 The following applies: probe aLAP1, fluorescence, higher = more signal.
Test [8] relates to Sam68 (KHDRBS1). Briefly: compounds binding KHDRBS1 protein – biochemical, small-molecule microarray, 635 nm fluorescence, primary screen (AID 1125).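 Note: score merges 667 nm channel intensity with signal to noise over triplicate slides.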 Particulars: higher = more signal.
Test [9] has as its system Chordin-like protein 2 (CHRDL2). Briefly: compounds binding chordin-like 2 – biochemical, small-molecule microarray, 635 nm fluorescence, primary screen (AID 1126).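 Note: printed compound slides probed with Chrdl2 protein at 4 µg/mL for 1 h at 4 C; score merges 667 nm emission intensity with signal to noise over three replicate slides.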 Particulars: fluorescence 635 nm, higher = more signal.
Test [10] addresses Concanavalin-A (Canavalia ensiformis) (UniProt P02866). Briefly: compounds binding concanavalin A lectin – biochemical, small-molecule microarray, Alexa647 label, 635 nm, artefact control for SMM control protein annotation, primary screen (AID 1127).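 Note: z combines 667 nm emission intensity with signal-to-noise across three replicate slides.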 The following applies: ConA-A647 binding fluorescence, higher = more signal.
A short description of test [11]: compounds binding Alexa647 anti-His antibody – biochemical, small-molecule microarray, 635 nm fluorescence, artefact control for SMM control protein annotation, primary screen (AID 1128).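 Note: score merges feature fluorescence with signal-to-noise for each printed compound spot.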 The following applies: higher = more signal.
The test system of test [12] is Human papillomavirus type 1a E7 protein (residues 1-88). Briefly: HPV1a E7 small-molecule binders, primary screen, biochemical, small-molecule microarray, residues 1-88, 635 nm (AID 1129). The following applies: small-molecule microarray binding, fluorescence 635 nm; higher = more signal.
The target of test [13] is Focal adhesion kinase 1 (Homo sapiens) (UniProt Q05397). Briefly: PTK2 protein binding on printed compound slides – biochemical, small-molecule microarray, 635/667 nm fluorescence, BSA, DTT, primary screen (AID 1130).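 Note: composite of spot emission at 667 nm and signal to noise over triplicate slides.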 Particulars: 635 nm fluorescence, higher = more signal.
Chain of Focal adhesion kinase 1 (Homo sapiens) (Q05397 whole entry, looked up): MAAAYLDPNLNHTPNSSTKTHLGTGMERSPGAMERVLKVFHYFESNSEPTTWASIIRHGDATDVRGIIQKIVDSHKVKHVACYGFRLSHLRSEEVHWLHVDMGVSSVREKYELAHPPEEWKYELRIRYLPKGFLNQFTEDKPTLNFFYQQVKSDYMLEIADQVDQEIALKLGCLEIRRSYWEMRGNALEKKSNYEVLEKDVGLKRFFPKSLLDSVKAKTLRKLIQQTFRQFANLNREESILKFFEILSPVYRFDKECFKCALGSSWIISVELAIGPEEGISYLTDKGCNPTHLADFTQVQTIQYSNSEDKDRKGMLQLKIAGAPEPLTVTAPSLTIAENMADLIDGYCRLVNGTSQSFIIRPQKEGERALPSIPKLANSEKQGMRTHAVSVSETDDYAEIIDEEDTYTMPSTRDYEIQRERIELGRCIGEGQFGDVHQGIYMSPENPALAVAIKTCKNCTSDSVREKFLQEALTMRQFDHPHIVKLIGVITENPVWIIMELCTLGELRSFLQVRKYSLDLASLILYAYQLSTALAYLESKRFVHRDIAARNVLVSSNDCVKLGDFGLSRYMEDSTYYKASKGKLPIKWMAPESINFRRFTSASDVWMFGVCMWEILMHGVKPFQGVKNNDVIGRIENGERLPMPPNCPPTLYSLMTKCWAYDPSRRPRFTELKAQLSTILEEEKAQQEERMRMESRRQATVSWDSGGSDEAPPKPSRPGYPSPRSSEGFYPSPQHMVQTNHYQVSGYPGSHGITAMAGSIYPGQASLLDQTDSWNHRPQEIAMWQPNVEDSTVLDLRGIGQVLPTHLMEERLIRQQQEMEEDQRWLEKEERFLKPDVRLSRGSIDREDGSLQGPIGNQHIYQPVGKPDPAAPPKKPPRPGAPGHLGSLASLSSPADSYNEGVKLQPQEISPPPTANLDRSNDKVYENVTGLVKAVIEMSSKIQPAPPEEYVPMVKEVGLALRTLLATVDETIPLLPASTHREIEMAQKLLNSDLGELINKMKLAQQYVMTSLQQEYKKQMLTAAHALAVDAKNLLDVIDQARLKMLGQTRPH
Test [14] concerns Fibrinogen (Alexa647-labelled). Briefly: Alexa647-fibrinogen binding to printed small molecules – biochemical, small-molecule microarray, 635/667 nm fluorescence, artefact control for SMM control-protein annotation, profiling panel (AID 1131).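 Note: z-score merges 667 nm fluorescence with per-spot signal-to-noise over triplicate slides.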 Particulars: fibrinogen-A647 binding fluorescence, higher = more signal.
The target in test [15] is Follistatin (Homo sapiens) (UniProt P19883). Briefly: FST protein binding to printed compounds – biochemical, small-molecule microarray, 635/667 nm fluorescence, primary screen (AID 1132). The following applies: 635 nm fluorescence, higher = more signal.
Chain of Follistatin (Homo sapiens) (P19883 whole entry, looked up): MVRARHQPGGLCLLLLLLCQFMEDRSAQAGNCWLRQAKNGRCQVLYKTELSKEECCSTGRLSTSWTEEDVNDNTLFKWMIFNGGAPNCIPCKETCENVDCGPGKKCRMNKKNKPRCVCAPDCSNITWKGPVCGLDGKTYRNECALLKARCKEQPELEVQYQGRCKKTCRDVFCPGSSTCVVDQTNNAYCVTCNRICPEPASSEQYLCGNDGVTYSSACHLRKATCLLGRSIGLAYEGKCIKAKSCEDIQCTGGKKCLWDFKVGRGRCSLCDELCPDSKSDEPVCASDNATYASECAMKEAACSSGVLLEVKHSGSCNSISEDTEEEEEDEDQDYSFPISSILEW
The target of test [16] is Fibroblast growth factor 2 (Homo sapiens) (UniProt P09038). Briefly: basic fibroblast growth factor binding to printed compounds – biochemical, small-molecule microarray, 635/667 nm fluorescence, primary screen (AID 1133). The following applies: FGF2, fluorescence 635/667, higher = more signal.
Chain of Fibroblast growth factor 2 (Homo sapiens) (P09038 whole entry, looked up): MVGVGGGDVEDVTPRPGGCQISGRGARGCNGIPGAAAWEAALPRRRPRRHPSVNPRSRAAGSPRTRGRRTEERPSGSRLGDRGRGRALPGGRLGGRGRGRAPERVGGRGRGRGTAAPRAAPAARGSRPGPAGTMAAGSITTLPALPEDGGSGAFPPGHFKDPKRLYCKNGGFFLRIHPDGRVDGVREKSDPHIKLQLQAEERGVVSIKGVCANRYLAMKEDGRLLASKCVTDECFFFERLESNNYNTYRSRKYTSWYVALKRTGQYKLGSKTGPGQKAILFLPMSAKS
Test [17] can be described thus: JC-1 mitochondrial potential readout, lung cancer cells – cell-based, A549, JC-1 fluorescence, basal, 24 h, 100 nL, profiling panel (AID 1138).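 Note: A549 lung adenocarcinoma cells under basal conditions with no added stimulus; test concentration not given here.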 The following applies: higher = more signal.
The test system of test [18] is Lefty1. Briefly: Lefty1 protein binding to printed compounds – biochemical, small-molecule microarray, 635/667 nm fluorescence, primary screen (AID 1139). Particulars: fluorescence 635/667, higher = more signal.
Test [19] deals with wheat germ agglutinin (Triticum aestivum), Alexa647-labelled. Briefly: Alexa647-WGA lectin binding to printed small molecules – biochemical, small-molecule microarray, 635/667 nm fluorescence, artefact control for SMM control-protein annotation, profiling panel (AID 1140).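 Note: score merges 667 nm feature emission with signal to noise over triplicate slides.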 The following applies: WGA-A647 binding, 635 nm fluorescence, higher = more signal.
Test [20] concerns the target Luciferin 4-monooxygenase (Photinus pyralis) (UniProt P08659). Briefly: inhibition of purified Photinus pyralis luciferase – biochemical, luminescence, purified enzyme, 2006 set, primary screen (AID 1141).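 Note: cell-free assay with purified firefly luciferase at 100 ng per well in PBS; test concentration not given here.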 The following applies: purified firefly luciferase, SteadyGlo luminescence, 30 min; higher = more signal, called active from +8 up or from −8 down.

Structures are written as SMILES. Calls of active or inactive are those of the source.

Chain of Luciferin 4-monooxygenase (Photinus pyralis) (P08659 whole entry, looked up): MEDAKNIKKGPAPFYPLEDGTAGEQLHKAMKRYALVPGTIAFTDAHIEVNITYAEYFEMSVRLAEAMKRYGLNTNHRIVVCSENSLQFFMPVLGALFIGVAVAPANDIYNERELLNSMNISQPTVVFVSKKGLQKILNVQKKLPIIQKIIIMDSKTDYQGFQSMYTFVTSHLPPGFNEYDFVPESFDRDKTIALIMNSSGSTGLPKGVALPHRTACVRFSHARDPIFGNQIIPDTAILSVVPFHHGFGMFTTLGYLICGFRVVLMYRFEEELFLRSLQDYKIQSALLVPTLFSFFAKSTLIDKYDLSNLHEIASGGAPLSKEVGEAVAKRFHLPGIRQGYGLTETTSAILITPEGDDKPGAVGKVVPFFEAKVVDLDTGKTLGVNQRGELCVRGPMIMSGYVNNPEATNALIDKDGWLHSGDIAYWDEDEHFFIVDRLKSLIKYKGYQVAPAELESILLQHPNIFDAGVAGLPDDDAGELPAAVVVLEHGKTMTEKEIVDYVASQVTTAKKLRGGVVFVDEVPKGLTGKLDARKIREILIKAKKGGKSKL
Chain of Concanavalin-A (Canavalia ensiformis) (P02866 whole entry, looked up): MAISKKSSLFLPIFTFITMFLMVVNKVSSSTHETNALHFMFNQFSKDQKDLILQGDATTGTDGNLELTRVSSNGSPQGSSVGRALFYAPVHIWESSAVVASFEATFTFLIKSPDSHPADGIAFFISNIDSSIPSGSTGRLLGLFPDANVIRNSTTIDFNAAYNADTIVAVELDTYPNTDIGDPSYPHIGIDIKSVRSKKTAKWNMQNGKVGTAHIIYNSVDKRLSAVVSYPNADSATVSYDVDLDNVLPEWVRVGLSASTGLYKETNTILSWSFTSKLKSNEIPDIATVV

`CON=C[C@@H](OC)[C@H](C)C=CCC(=O)OC`: the composite z-score in test [1] is -0.518; in test [3], -0.0014; in test [4] it was -0.201; in test [5] it was -0.312; in test [6], 0.157; in test [7], -0.195. Also, the composite z-score in [8] was -0.258; in test [9], 0.231; in [10] it was -0.105; in [11] it was 1.66; in test [12], 0.158; in [13], -0.069. Further, the composite z-score in [14] is -1.5; in [15] it was 0.0902; in test [16] it was 0.0231; in [18], 0.0713; in test [19] it was -0.115. Moreover, the composite Z-score in [2] is 0.0575 (inactive). Also, the z-score was -0.223 in test [17] and -0.982 (inactive) in test [20].
In the case of `CO[C@H]1COC(=O)CCC[C@H](C)[C@H](OC)COC(=O)CC=C[C@@H]1C`, the composite z-score in test [1] is -0.235; in test [3], -0.189; in test [4] it was -0.118; in test [5], -0.515; in test [6], -1.17; in [7], -0.219. Also, the composite z-score in test [8] was -0.219; in test [9], 1.15; in test [10] it was -0.362; in test [11] it was 1.03; in test [12], -0.676; in test [13], -0.0022. Besides, the composite z-score in [14] is -1.52; in [15] it was 1.1; in test [16] it was 1.13; in test [18] it was 0.987; in test [19], -0.0108. In addition, the composite Z-score in test [2] was -0.348 (inactive). In addition, the z-score in test [17] is -0.904; in [20], -0.981 (inactive).
On to `O=C1[C@H]2[C@H]3[C@H](O)[C@H](O)CC(=NO[C@@H]4O[C@H](CO)[C@@H](O)[C@H](O)[C@H]4O)[C@@H]3CC[C@H]2C(=O)N1C1CCCCC1`, for which the composite z-score in test [1] was -0.156; in [3], 0.0876; in test [4], -0.141; in [5], -0.121; in test [6], 0.139; in [7], -0.1. In addition, the composite z-score is 0.317 in [8]; 0.629 in test [9]; 0.601 in test [10]; -0.293 in test [11]; 0.486 in [12]; -0.0408 in test [13]. The composite z-score came to 0.384 in test [14]; 0.284 in [15]; 0.415 in test [16]; 0.578 in test [18]; 0.0714 in [19]. Also, in [2], the composite Z-score was 0.178 (inactive). The z-score is 0.76 in [17] and -0.33 (inactive) in [20].
On to `CCN1C(=O)[C@H]2[C@H]3[C@H](O)[C@H](O)CC(=NOCC=C(C)CCC=C(C)C)[C@@H]3CC[C@H]2C1=O`, for which the composite z-score in test [1] was 0.44; in test [3], 0.144; in [4] it was -0.118; in test [5], 0.0577; in test [6] it was 0.162; in [7] it was 0.39. Also, the composite z-score in test [8] was 1.25; in test [9], 1.39; in test [10], 0.13; in test [11], 0.521; in test [12], 0.344; in test [13], -0.0746. Also, the composite z-score is 0.493 in test [14]; 1.31 in [15]; 1.01 in test [16]; 1.23 in [18]; -0.207 in test [19]. In [2], the composite Z-score is -0.496 (inactive). For the same molecule, the figures for the z-score in test [17] and in test [20] were -0.717 and 0.146 (inactive), respectively.
Consider `CCOC(=O)CCN1C(=O)[C@H]2[C@H]3[C@H](O)[C@H](O)CC(=NOCC=C(C)CCC=C(C)C)[C@H]3CC[C@H]2C1=O`, for which the composite z-score in [1] was -0.269; in test [3], 0.179; in test [4], -0.167; in test [5], -0.276; in test [6], -0.405; in test [7] it was -0.192. In addition, the composite z-score in [8] was 0.458; in test [9], -0.178; in [10], 0.116; in test [11], -1.12; in [12] it was -0.251; in test [13] it was -0.0341. The composite z-score in [14] is -0.161; in test [15], -0.975; in test [16], 0.404; in test [18] it was -0.893; in test [19], -0.503. The composite Z-score in [2] is -0.113 (inactive). Besides, the results for the z-score in test [17] and in [20] were 0.64 and 0.0499 (inactive), respectively.
Regarding `O=C1[C@H]2[C@H]3[C@H](O)[C@H](O)CC(=NO[C@@H]4O[C@H](CO)[C@@H](O)[C@H](O)[C@H]4O)[C@@H]3CC[C@H]2C(=O)N1c1cccc(Oc2ccccc2)c1`, the composite z-score is 0.29 in test [1]; -0.0391 in [3]; -0.104 in test [4]; -0.0428 in [5]; 0.109 in test [6]; 0.106 in [7]. For the same molecule, the composite z-score in [8] turned out to be 0.324; in [9], 0.775; in test [10], 0.588; in test [11], 0.13; in [12], 0.542; in test [13] it was 0.0405. In addition, the composite z-score in test [14] was 0.578; in test [15] it was 0.858; in test [16], 0.948; in test [18] it was 0.879; in test [19], 0.335. Besides, the composite Z-score in test [2] is -0.65 (inactive). Moreover, the z-score in [17] was -0.728; in test [20], 0.825 (inactive).
As for `COC(=O)[C@H](Cc1ccccc1)NC(=O)[C@@H](C)CO`, the composite z-score in test [1] was 0.317; in test [3], 0.226; in test [4] it was -0.181; in test [5], 0.465; in test [6], 0.207; in [7], 0.143. The composite z-score in [8] was 0.48; in test [9], 0.501; in [10] it was -1.01; in [11], 0.0868; in test [12] it was -0.196; in [13], -0.233. Further, the composite z-score came to 0.115 in test [14]; 1.28 in test [15]; 0.592 in [16]; 1.5 in test [18]; 0.821 in [19]. Also, in test [2], the composite Z-score was 0.047 (inactive). Also, the z-score in [17] was -1.2; in [20], 0.716 (inactive).
Regarding `CCN1C(=O)[C@H]2[C@H]3[C@H](O)[C@H](O)CC(=NNC(=O)OCc4ccccc4)[C@H]3CC[C@H]2C1=O`, the composite z-score in [1] is 0.185; in test [3] it was 0.0145; in test [4] it was -0.129; in [5], -0.0576; in test [6], 0.0949; in [7], -0.198. Besides, the composite z-score in [8] was -0.813; in [9], -0.0255; in test [10], 0.514; in test [11] it was 0.0371; in [12] it was -0.601; in test [13], -0.117. Also, the composite z-score is 0.0307 in test [14]; -0.238 in test [15]; 0.215 in [16]; 0.235 in test [18]; 0.136 in test [19]. In addition, the composite Z-score in test [2] is -0.431 (inactive). Also, the results for the z-score in test [17] and in test [20] were -0.538 and 0.69 (inactive), respectively.
